Data from PubChem BioAssay AID1159580 (chemical genetic matrix, 2015).
“And” between values parts separate entries of the source, which are not always exact repeats. Identical values can stand only once. Hit rate of the full screen: of about 5,500 compounds, about 2,000 (36%) were called active. Another 18% or so got no clear call; they are omitted. No stated cut-off is given here; in the data, active means normalized growth mostly below about 0.91 (no sharp cut-off); inconclusive means no clear call, values can overlap the other calls; inactive means mostly above about 0.92. The list shows a part of the results.

Assay: chemical genetic growth profiling, strain panel (AID 1159580);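 further: tested at 20 µM; growth read once vehicle control cultures reached saturation at 30 °C; 1 = growth at the plate median or of vehicle wells; lower values mean less growth of the strain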
Details: S. cerevisiae deletion strains, growth OD

Measured: normalized growth

COc1cc2c(cc1O)CCNC2C (stereo not drawn)
inactive: locus YAL021C, strain ccr4, hits give low values 1.01 | locus YAL026C, strain drs2, hits give low values 1 | locus YAL030W, strain snc1, hits give low values 0.993 | locus YBL061C, strain skt5, hits give low values 1 | locus YBR009C, strain hhf1, hits give low values 1 | locus YBR021W, strain FUR4, hits give low values 1.01 | locus YBR023C, strain chs3, hits give low values 0.999 | locus YBR171W, strain sec66, hits give low values 0.982 | locus YBR229C, strain ROT2, hits give low values 0.993 | locus YBR231C, strain swc5, hits give low values 0.984 | locus YBR279W, strain paf1, hits give low values 0.996 | locus YCL011C, strain gbp2, hits give low values 0.992 | locus YCL016C, strain dcc1, hits give low values 1.01 | locus YCL029C, strain bik1, hits give low values 0.968 | locus YCL061C, strain MRC1, hits give low values 0.989 | locus YCL069W, strain vba3, hits give low values 0.996 | locus YCR088W, strain abp1, hits give low values 0.975 | locus YDL005C, strain med2, hits give low values 0.978 | locus YDL035C, strain GPR1, hits give low values 1.03 | locus YDL040C, strain nat1, hits give low values 0.991 | locus YDL074C, strain BRE1, hits give low values 1 | locus YDL101C, strain DUN1, hits give low values 0.989 | locus YDL134C, strain PPH21, hits give low values 1 | locus YDL185W, strain tfp1, hits give low values 0.981 | locus YDL192W, strain arf1, hits give low values 0.976 | locus YDR001C, strain nth1, hits give low values 0.999 | locus YDR069C, strain doa4, hits give low values 0.975 | locus YDR101C, strain arx1, hits give low values 0.963 | locus YDR137W, strain rgp1, hits give low values 0.99 | locus YDR150W, strain NUM1, hits give low values 0.996 | locus YDR159W, strain sac3, hits give low values 1.01 | locus YDR162C, strain NBP2, hits give low values 1.01 | locus YDR195W, strain ref2 0.94 | locus YDR297W, strain sur2, hits give low values 0.993 | locus YDR318W, strain mcm21, hits give low values 0.982 | locus YDR334W, strain swr1, hits give low values 0.99 | locus YDR335W, strain msn5, hits give low values 0.983 | locus YDR388W, hits give low values 0.98 | locus YDR392W, strain spt3, hits give low values 1.03 | locus YDR502C, strain sam2, hits give low values 0.982 | locus YEL003W, strain gim4, hits give low values 0.999 | locus YEL037C, strain rad23, hits give low values 1 | locus YEL061C, strain CIN8 (second series), hits give low values 0.99 | locus YEL061C, strain CIN8, hits give low values 0.996 | locus YER015W, strain faa2, hits give low values 0.995 | locus YER016W, strain bim1, hits give low values 1.01 | locus YER110C, hits give low values 0.965 | locus YER111C, strain swi4, hits give low values 0.975 | locus YER155C, strain BEM2 (second series), hits give low values 0.94 | locus YER155C, strain BEM2, hits give low values 0.98 | locus YER167W, strain BCK2, hits give low values 1.01 | locus YFR010W, strain ubp6, hits give low values 0.978 | locus YGL078C, strain dbp3, hits give low values 0.984 | locus YGL086W, strain mad1, hits give low values 0.968 | locus YGL167C, strain pmr1, hits give low values 0.993 | locus YGL173C, strain kem1, hits give low values 1 | locus YGL227W, strain vid30, hits give low values 0.993 | locus YGL240W, strain doc1, hits give low values 0.971 | locus YGL248W, strain PDE1, hits give low values 0.988 | locus YGL253W, strain hxk2, hits give low values 1 | locus YGR135W, strain pre9, hits give low values 0.977 | locus YGR252W, strain gcn5, hits give low values 0.983 | locus YHR013C, strain ard1, hits give low values 0.99 | locus YHR027C, strain rpn1, hits give low values 1 | locus YHR030C, strain SLT2, hits give low values 0.993 and 1.05 | locus YHR079C, strain IRE1 (second series), hits give low values 0.979 | locus YHR079C, strain IRE1, hits give low values 1.05 | locus YHR094C, strain hxt1, hits give low values 0.971 | locus YHR129C, strain ARP1, hits give low values 0.992 | locus YHR142W, strain chs7, hits give low values 1.01 | locus YHR200W, strain rpn10, hits give low values 1 | locus YIL066C, strain RNR3, hits give low values 1.01 | locus YIL073C, strain SPO22, hits give low values 0.963 | locus YIL125W, strain kgd1, hits give low values 0.981 | locus YIR030C, strain dcg1, hits give low values 0.978 | locus YJL092W, strain hpr5, hits give low values 0.991 | locus YJL095W, strain BCK1 (second series), hits give low values 0.978 | locus YJL095W, strain BCK1, hits give low values 0.984 and 1.01 | locus YJL115W, strain asf1, hits give low values 0.988 | locus YJL129C, strain trk1, hits give low values 0.99 | locus YJL134W, strain LCB3, hits give low values 0.995 | locus YJL154C, strain vps35, hits give low values 0.994 | locus YJL164C, strain tpk1, hits give low values 1 | locus YJL166W, strain qcr8, hits give low values 0.987 | locus YJL168C, strain set2, hits give low values 0.973 | locus YJL187C, strain SWE1 (second series), hits give low values 0.992 | locus YJR043C, strain POL32, hits give low values 1.05 | locus YJR066W, strain TOR1, hits give low values 0.982 | locus YKL009W, strain mrt4, hits give low values 0.961 | locus YKL068W, hits give low values 0.987 | locus YKL085W, strain MDH1 (second series), hits give low values 0.982 | locus YKL085W, strain MDH1, hits give low values 0.982 | locus YKL160W, strain elf1, hits give low values 0.994 | locus YKR001C, strain vps1, hits give low values 0.958 | locus YKR026C, strain gcn3, hits give low values 0.989 | locus YKR091W, strain srl3, hits give low values 0.991 | locus YLL001W, strain dnm1, hits give low values 0.982 | locus YLL026W, hits give low values 0.987 | locus YLL041C, strain sdh2, hits give low values 0.992 | locus YLR027C, strain aat2, hits give low values 0.98 | locus YLR039C, strain RIC1, hits give low values 1.02 | locus YLR058C, strain SHM2, hits give low values 0.995 | locus YLR102C, strain apc9, hits give low values 0.974 | locus YLR113W, strain HOG1, hits give low values 0.977 | locus YLR221C, strain rsa3, hits give low values 0.996 | locus YLR258W, strain gsy2, hits give low values 0.998 | locus YLR262C, strain YPT6 (second series), hits give low values 0.994 | locus YLR262C, strain YPT6, hits give low values 1.05 | locus YLR268W, strain sec22, hits give low values 0.965 | locus YLR320W, strain mms22, hits give low values 0.994 | locus YLR330W, strain CHS5, hits give low values 1 | locus YLR342W, strain FKS1 (second series), hits give low values 1.03 | locus YLR342W, strain FKS1, hits give low values 0.987 | locus YLR357W, strain rsc2, hits give low values 0.979 | locus YLR370C, strain arc18, hits give low values 0.988 | locus YLR371W, strain rom2, hits give low values 0.967 | locus YLR384C, strain iki3, hits give low values 0.985 | locus YLR418C, strain cdc73, hits give low values 0.973 | locus YML016C, strain PPZ1, hits give low values 0.991 | locus YML032C, strain rad52, hits give low values 0.99 | locus YML120C, strain ndi1, hits give low values 0.991 | locus YML124C, strain tub3, hits give low values 0.984 | locus YMR058W, strain fet3, hits give low values 0.991 | locus YMR078C, strain ctf18, hits give low values 0.977 | locus YMR125W, strain sto1, hits give low values 1 | locus YMR129W, hits give low values 0.996 | locus YMR205C, strain PFK2, hits give low values 0.991 | locus YMR223W, strain ubp8, hits give low values 0.985 | locus YMR231W, strain pep5, hits give low values 0.984 | locus YMR307W, strain GAS1, hits give low values 1.08 | locus YNL067W, strain RPL9B, hits give low values 0.988 | locus YNL071W, strain lat1, hits give low values 0.988 | locus YNL128W, strain TEP1, hits give low values 0.992 | locus YNL153C, strain GIM3, hits give low values 0.988 | locus YNL183C, strain NPR1, hits give low values 0.974 | locus YNL209W, strain ssb2, hits give low values 0.997 | locus YNL233W, strain BNI4, hits give low values 0.982 | locus YNL248C, strain rpa49, hits give low values 0.997 | locus YNL250W, strain rad50, hits give low values 0.99 | locus YNL271C, strain bni1, hits give low values 0.975 | locus YNL298W, strain CLA4, hits give low values 0.989 | locus YNL307C, strain MCK1, hits give low values 0.969 | locus YNL322C, strain KRE1 (second series), hits give low values 0.98 | locus YNR049C, strain mso1, hits give low values 0.987 | locus YNR052C, strain pop2, hits give low values 0.973 | locus YOL012C, strain htz1 0.945 | locus YOL147C, strain pex11, hits give low values 0.979 | locus YOR001W, strain rrp6, hits give low values 0.958 | locus YOR061W, strain CKA2, hits give low values 0.997 | locus YOR069W, strain VPS5, hits give low values 0.987 | locus YOR070C, strain gyp1, hits give low values 0.999 | locus YOR080W, strain dia2, hits give low values 0.987 | locus YOR083W, strain WHI5, hits give low values 0.988 | locus YOR106W, strain vam3, hits give low values 0.989 | locus YOR136W, strain idh2, hits give low values 0.964 | locus YOR144C, strain elg1, hits give low values 0.983 | locus YOR184W, strain ser1, hits give low values 0.988 | locus YOR231W, strain MKK1, hits give low values 1 | locus YOR265W, strain rbl2, hits give low values 0.984 | locus YOR270C, strain vph1, hits give low values 1.02 | locus YOR290C, strain snf2, hits give low values 0.999 | locus YOR316C, strain cot1, hits give low values 0.981 | locus YPL051W, strain arl3, hits give low values 0.985 | locus YPL055C, strain LGE1, hits give low values 1 | locus YPL078C, strain atp4, hits give low values 0.989 | locus YPL106C, strain sse1, hits give low values 0.991 | locus YPL240C, strain hsp82, hits give low values 1 | locus YPL256C, strain CLN2, hits give low values 1.06 | locus YPR119W, strain clb2, hits give low values 0.978 | locus YPR141C, strain kar3, hits give low values 0.968 | locus YPR163C, strain tif3, hits give low values 0.979 | locus YPR167C, strain met16, hits give low values 0.974 | strain wtn01, hits give low values 0.952
